HT1080 IDH1KD tx – toxicity to HT-1080 IDH1 knockdown cells (counter line); HT-1080 IDH1 knockdown viability, ATP luminescence, 48 h; Potency, µM (titrated, usually from 46.1 µM), hits mostly cytotoxic; 360,000 compounds, 2% hits; AID 686971
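Luminescent ATP read-out (CellTiter-Glo, 10 min at room temperature) after 48 h compound exposure at 37 °C gave viability of IDH1-knockdown HT-1080 cells. Activity was normalised to DMSO and cell-free wells, then fitted as concentration-response curves.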
TDP1 cell CPT – DT40-hTDP1 cell growth loss with CPT. chicken DT40 Tdp1-/-;hTDP1 cells + 20 nM CPT, ATP luminescence, 48 h. Potency, µM (highest dose often 46.2 µM), most hits filed as inhibitors. 420,000 compounds, 12% hits; also: nearly all actives have a fitted effect of over 55% in size
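Chicken DT40 Tdp1-/- cells stably complemented with human TDP1 were seeded at 400 cells/well in medium containing 20 nM camptothecin, exposed to pin-transferred compounds, and grown at 37 °C for at least 48 hr. Viability was read as ATP luminescence.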
DT40 TDP1 no CPT – qHTS for Inhibitors of human tyrosyl-DNA phosphodiesterase 1 (TDP1): qHTS in cells in absence of CPT. DT40 Tdp1-/- hTDP1 cells, no CPT, ATP luminescence, 48 h. Potency, µM (doses to about 46.2 µM), most hits filed as inhibitors. 420,000 compounds, 15% hits. AID 686978, 2013; also: nearly all actives have a fitted effect of over 55% in size
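Luminescent ATP content (CellTiter-Glo) served as the growth readout. Knockout chicken DT40 cells expressing human TDP1 were exposed to compounds without camptothecin for a minimum 48 hr at 37 °C.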
ALOX12 inh – inhibitors of human 12S-lipoxygenase ALOX12 | P18054 | purified 12hLO, xylenol orange hydroperoxide absorbance | Potency, µM (titrated, usually from 108 µM), hits mostly inhibitors | 580,000 compounds, 1.1% hits | AID 1671190
Target sequence (P18054 whole entry, looked up): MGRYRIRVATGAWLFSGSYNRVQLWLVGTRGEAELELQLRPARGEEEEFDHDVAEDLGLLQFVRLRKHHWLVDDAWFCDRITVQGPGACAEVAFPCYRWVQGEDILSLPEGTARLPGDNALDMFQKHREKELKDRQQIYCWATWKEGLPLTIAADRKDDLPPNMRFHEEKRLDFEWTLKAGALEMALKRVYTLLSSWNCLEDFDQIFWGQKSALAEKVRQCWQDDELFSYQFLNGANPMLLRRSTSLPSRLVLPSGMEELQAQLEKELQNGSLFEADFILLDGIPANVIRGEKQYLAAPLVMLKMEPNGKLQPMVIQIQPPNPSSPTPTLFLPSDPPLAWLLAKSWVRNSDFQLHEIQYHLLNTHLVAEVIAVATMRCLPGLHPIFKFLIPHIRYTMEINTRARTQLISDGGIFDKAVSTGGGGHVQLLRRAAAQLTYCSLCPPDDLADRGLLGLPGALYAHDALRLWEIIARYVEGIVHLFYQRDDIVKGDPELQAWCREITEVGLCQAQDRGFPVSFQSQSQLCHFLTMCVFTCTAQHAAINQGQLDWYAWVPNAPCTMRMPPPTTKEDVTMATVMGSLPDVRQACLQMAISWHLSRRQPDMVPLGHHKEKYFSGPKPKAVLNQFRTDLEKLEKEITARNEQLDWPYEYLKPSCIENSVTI
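Hydroperoxide product was detected by ferrous iron/xylenol orange as the 573 to 405 nm absorbance ratio. Arachidonic acid at 40 uM (final) was turned over for 30 min at room temperature by 150 nM human 12hLO, pH 7.0 Hepes buffer, after 15 min compound preincubation.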
HT1080-NT tox – kills 2HG-producing HT-1080-NT fibrosarcoma cells | HT-1080-NT fibrosarcoma viability, CellTiter-Glo ATP luminescence, 48 h | 360,000 compounds, 1.6% hits | Potency, µM (highest dose often 46.1 µM), hits mostly cytotoxic;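 also: NT is the 2HG producing partner of a matched IDH1 knockdown line; nearly all actives have a fitted effect of over 55% in size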
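A 48-hour cytotoxicity screen used HT-1080-NT cells plated 2 hours before compound delivery. ATP-based CellTiter-Glo luminescence measured viability, normalized to DMSO and no-cell controls.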
IL1B secr inh – inhibitors of inflammasome signaling (IL-1 beta secretion); THP-1 LPS/ATP IL-1B secretion, AlphaLISA, 16 h; active compounds read low; activity change, % at 57.5 µM; 360,000 compounds, 4.7% hits; AID 743279; in the data active = activity change below about -50%; inconclusive = mostly about -30% to -49%
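THP-1 cells pretreated 1 hr with compounds (up to 57.5 uM final), then stimulated with LPS (250 ng/mL final) plus ATP (1.25 mM final); secreted IL-1B measured by AlphaLISA after 16 hr, decreased signal indicating inhibition.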
Hits are given with their value; - = inactive; ? = inconclusive; . = no result shown. The full list was thinned out, with hits kept by preference. Unless noted, calls follow the shape of the dose curve; as a rule, active = well fitted curve in the direction sought with a large enough effect; inconclusive = small, poorly fitted or top-dose-only effect, or another doubt; inactive = no such curve, though single readings can be large; an effect the other way counts as inactive or inconclusive.

SMILES	HT1080 IDH1KD tx	TDP1 cell CPT	DT40 TDP1 no CPT	ALOX12 inh	HT1080-NT tox	IL1B secr inh
COCn1c(=O)c2c(nc(SC3=NCCS3)n2Cc2ccccc2C)n(COC)c1=O	-	23µM	?	-	-	-
O=S(=O)(NCC(c1ccco1)N1CCOCC1)c1ccc(F)cc1 (stereo not drawn)	.	-	-	-	.	.
CCNc1cc(N2CCC(CCC(=O)N3CCN(c4ncccn4)CC3)CC2)ncn1	.	.	.	-	.	.
CC(C)Oc1nnc(SCC(=O)NCc2ccccc2)s1	.	.	.	-	.	.
COc1ccc(OC)c(C2CC(=O)Nc3c2c(C)nn3-c2ccc3nnc(C)n3n2)c1 (stereo not drawn)	.	.	.	-	.	.
CC(C)c1ccc(NS(=O)(=O)c2ccc3nc(-c4ccccc4)[nH]c3c2)cc1	.	15µM	?	-	.	.
CCOc1ccccc1NC(=O)C1CCCN1S(=O)(=O)c1ccc2nc(-c3ccccc3)[nH]c2c1 (stereo not drawn)	.	10.3µM	6.51µM	-	.	.
Fc1ccc(-c2cnc([C@@H]3COCCN3Cc3cnc4ccccc4c3)[nH]2)c(F)c1	.	.	.	-	.	.
Cc1cc(CNC(=O)c2ccncc2)c2ccccc2n1	.	.	.	-	.	.
COC1C(=O)N(C2CCN(C(=O)c3cc4ccccc4[nH]3)CC2)C12CCOCC2 (stereo not drawn)	.	.	.	-	.	.
Cc1ncc([N+](=O)[O-])n1CCOC(=O)c1cc(Cl)cc(Cl)c1N	-	-	?	31.6µM	-	-
CN(C(=O)COC(=O)c1ccccc1OCC(=O)Nc1ccc(Br)cc1)c1ccccc1	-	?	11µM	.	-	.
Cc1noc(C)c1S(=O)(=O)N1C[C@@H](F)C[C@H]1C(=O)N1CCCCC1	.	.	.	-	.	.
NCC(c1ccccc1Cl)c1c[nH]c2ccccc12 (stereo not drawn)	?	5.2µM	13µM	-	?	?
CCOc1ccc(C(=O)N2CC(C(=O)NCCc3ccncc3)C3(CCOCC3)C2)cc1 (stereo not drawn)	.	.	.	-	.	.
CCOC(=O)CSc1nc(-c2ccccc2)cc(C(F)(F)F)c1C#N	.	-	-	-	.	.
CCn1c(SC(C)C)nnc1-c1cc(-c2ccccc2)sc1N	-	?	16µM	-	-	-
Cc1ccc2c(CN3CCN(C(=O)c4ccc(C)c(F)c4)CC3)cc(=O)oc2c1	.	.	.	-	.	.
Cc1ccc(-c2nc(SCCOc3ccccc3C)n3[nH]c(=O)cc3n2)cc1	.	23µM	26µM	-	.	.
Cc1nn2c(c1-c1ccccc1OCc1ccccc1)N(Cc1cccc(O)c1)CCC2	.	.	.	-	.	.
Cc1cccc(NC(=O)CSc2nnc(CNC(=O)c3ccc(S(=O)(=O)N(C)C)cc3)n2-c2cccc(C)c2)c1	-	16.4µM	?	-	-	-
CCOC(=O)[C@]12CCC=C1N(Cc1ccccc1)C(=O)[C@H](CC(=O)NCc1ccccc1)C2	-	?	16.4µM	?	-	-
COC(=O)c1cc(C(=O)OC)n(Cc2ccc(F)cc2)c1C	-	-	?	-	-	-
CC1CCCCN1S(=O)(=O)c1ccc2nc(N3CCCCCC3)ccc2c1 (stereo not drawn)	.	.	.	13µM	.	.
O=C(N(Cc1cccc2[nH]ccc12)C1CC1)C12CC3CC(CC(C3)C1)C2	.	.	.	-	.	.
SMILES	HT1080 IDH1KD tx	TDP1 cell CPT	DT40 TDP1 no CPT	ALOX12 inh	HT1080-NT tox	IL1B secr inh
Cc1ccc2cc(C)c(SCC(=O)Nc3ccc(S(=O)(=O)N4CCCC4)cc3)nc2c1	-	?	?	-	-	-
COC(=O)c1cccc(NC(=O)c2ccc3c(c2)N(C)C2CCCCCN2C3=O)c1 (stereo not drawn)	.	.	.	-	.	.
Cc1ccn2c(Cc3ccccc3)c(-c3ccc(Br)cc3)nc2c1	-	20.6µM	?	?	-	-
Cc1nc2cc(NC(=O)c3ccc(C(C)(C)C)cc3)ccc2o1	.	.	.	-	.	.
COc1ccc(CNC(=O)CSc2nc3ccccc3nc2N2CCCCC2)cc1	.	.	.	-	.	.
CCCOc1ccc(NC(=O)COc2ccc(OC)cc2)c2cccnc12	.	.	.	-	.	.
O=C(CSc1nc2ccccc2c(=O)n1CCCN1CCOCC1)c1c[nH]c2ccccc12	?	?	?	-	?	-110
C=CCN1C(c2cccc(C(F)(F)F)c2)=CS/C1=C(\C#N)c1nnc(N2CCOCC2)n1-c1ccccc1	-	23µM	?	-	-	?
Cc1ccc(C2SCCN2C(=O)c2cc3ccccc3oc2=O)cc1 (stereo not drawn)	.	.	.	-	.	.
O=C(c1cc(-c2ccc(Cl)cc2)on1)N(Cc1cccc(F)c1)Cc1ccco1	.	?	18µM	-	.	.
CCCCN([C@H](CO)C(C)C)S(=O)(=O)c1ccccc1Br	-	?	21µM	-	-	-
Cc1ccoc1C(=O)N1CCCn2ccnc2C1c1cnn(C)c1 (stereo not drawn)	.	.	.	-	.	.
Clc1ccc(Cn2cc3c(n2)-c2cc4ccccc4n2C3)cc1	.	?	12.6µM	.	.	.
COc1ccc(/C=N/NC(=O)c2cc(-c3ccc4c(c3)OCO4)n[nH]2)cc1OC	-	18µM	12µM	-	-	?
CCOc1ccc(CCNC(=O)CCCc2nnc3n(CC(C)C)c(=O)c4sccc4n23)cc1	.	?	18µM	-	.	.
COCCN(CCOC)Cc1cc(=O)oc2cc(OC)ccc12	-	-	?	?	-	-
CCOC(=O)c1ccc(NC(=O)c2c(NC(=O)CCC(=O)O)sc3c2CCCCC3)cc1	-	-	29.1µM	20µM	-	-
O=C(Nc1ccc(S(=O)(=O)N2CCOCC2)cc1)c1ccc(Cl)c([N+](=O)[O-])c1	-	13µM	13µM	-	?	-96
O=C(Nc1cccc([N+](=O)[O-])c1)c1cccc(C(=O)Nc2cccc([N+](=O)[O-])c2)c1	-	?	7.3µM	-	-	-
CCCCc1c(-c2ccccc2OC)ncn1CCc1ccccc1OC	13µM	11.6µM	8.2µM	-	18.4µM	-100.1
CNc1cccnc1C=NNC(N)=S	?	1.2µM	0.92µM	-	-	-
CSc1nc2sc3c(c2c(=O)n1-c1ccc(C)c(Cl)c1)CCN(C(C)=O)C3	.	?	15µM	-	.	.
N#Cc1ccc(C(=O)N2CCC(Cc3nc(-c4ccccc4)n[nH]3)C2)cc1 (stereo not drawn)	.	.	.	-	.	.
CC(NC(=O)C1CCCc2ccccc21)c1cccc(Cl)c1 (stereo not drawn)	.	.	.	-	.	.
CC(C)c1ccccc1NC(=O)C1CC2CCC1C2 (stereo not drawn)	.	.	.	-	.	.
COc1ccc(C2=CC(c3c(F)cccc3Cl)n3nnnc3N2)cc1 (stereo not drawn)	.	.	.	39.8µM	.	.

Source: PubChem BioAssay (National Center for Advancing Translational Sciences (NCATS))
